The source of these data is ChEMBL document CHEMBL4513146, “CO-ADD screening of Karazin Kharkiv National University (Ukraine) compounds”.

Measured potencies and affinities stand elsewhere.

The first experiment has as its system Klebsiella pneumoniae. To be noted: Concentration 32 ug.mL-1;; ASSAY_TEST Inhibition of Bacterial Growth; detection method Absorption (OD600); MEDIA CAMHB; plate type 384well; NBS; CORNING #3640; time 18 hr.
In the case of `C=Cc1ccc(CN(c2cccc(F)c2)S(=O)(=O)c2ccc3nnc(C)n3c2)cc1`, the Inhibition amounted to 2.09%.
For the compound `O=C(CCc1nnc2c3cc(-c4ccccc4)nn3ccn12)N1CCN(C(=O)c2ccco2)CC1`, the Inhibition amounted to 11.67%.
Consider `CCOC(=O)c1ccccc1NC(=O)Cn1nc2c(Oc3cccc(OC)c3)nccn2c1=O`, for which the Inhibition is reported as 5.46%.
`CCOc1ccc(-n2ccn3c(SC(CC)C(=O)Nc4cc(F)ccc4F)nnc3c2=O)cc1` (stereo not drawn): the Inhibition stood at 11.22%.
On the same count and under the same terms, next, `Cc1ccc(NC(=O)Cn2nc3c(N4CC(C)CC(C)C4)nccn3c2=O)c(F)c1` (stereo not drawn): 10.72%; `CCCn1c(=O)c2sccc2n2c(CCC(=O)NC(C)C34CC5CC(CC(C5)C3)C4)nnc12` (stereo not drawn): 1.34%; `CSc1cccc(NC(=O)Cn2nc3c(SC4CCCCC4)nccn3c2=O)c1`: 1.73%.
On the same count and under the same terms, next, `O=c1c2nnc(SCc3ccccc3Cl)n2ccn1-c1ccc(F)c(F)c1`: 8.56%; `O=S(=O)(c1ccc2nncn2c1)N(Cc1ccc(Cl)cc1)c1ccc2c(c1)OCO2`: 8.29%.
For `Cc1cc2nn(CC(=O)N3CCCc4ccccc43)c(=O)n2c(Nc2ccc(F)cc2)n1`, the Inhibition came to 10.84%.
As to `Cc1ccc(C)c(NC(=O)Cn2nc3c(N4CCCC(C)C4)nccn3c2=O)c1` (stereo not drawn), the Inhibition came to 3.52%.
The same measure, in the same setting: next, `O=C(Cn1nc2ccc(SCc3ccc(Cl)cc3)nn2c1=O)NCc1ccccc1`: 6.87%; `CCCn1c(=O)c2sccc2n2c(=O)n(CC(=O)c3ccc(OC)c(OC)c3)nc12`: 5.35%; `CCOc1ccc(NC(=O)Cn2nc3c(N4CCCC4)nccn3c2=O)cc1`: 9.68%.
Same read-out and setting: in the case of `O=C(CSc1nnc2ccc(C(=O)Nc3cccc(F)c3)cn12)Nc1ccc(F)c(F)c1` it was 2.94%; in that of `COc1cccc(-c2noc(Cn3nc4ccc(-c5ccccc5)nn4c3=O)n2)c1OC`, 1.06%; in that of `O=c1c2nnc(SCc3cccc(C(F)(F)F)c3)n2ccn1-c1ccc(Br)cc1`, 4%.
On the same count and under the same terms, in the case of `COc1ccc(C(=O)CSc2nnc3c(=O)n(-c4ccccc4)ccn23)cc1OC` it was -1.19%.
As to `CC(C)c1nnc2c(=O)n(CC(=O)Nc3cc(Cl)ccc3Cl)c3ccccc3n12`, the Inhibition is recorded as 7.9%.
On the same count and under the same terms, in the case of `Cc1ccc(-c2cc3c4nnc(CCC(=O)N5CCC(Cc6ccccc6)CC5)n4ccn3n2)cc1C` it was 14.91%.
For the compound `CSc1ccc(CNC(=O)Cn2nc3c(Oc4ccc(C)cc4)nccn3c2=O)cc1`, the Inhibition was -2.38%.
For the compound `COc1ccc(NC(=O)Cn2nc3ccc(-c4ccccc4)nn3c2=O)cc1Cl`, the Inhibition was -6.25%.
On the same count and under the same terms, next, `CCc1cccc(NC(=O)Cn2nc3ccc(SC(C)(C)C)nn3c2=O)c1`: 16.66%; `O=C(Cn1nc2c(N3CCOCC3)nccn2c1=O)NCc1ccccc1Cl`: 10.56%; `Cc1cc(C)c(NC(=O)CSc2nnc3ccc(C(=O)Nc4cccc(F)c4)cn23)c(C)c1`: 4.12%.
On the same count and under the same terms, in the case of `COc1cc(NC(=O)Cn2nc3c4c5c(sc4ncn3c2=O)CCCC5)cc(OC)c1OC` it was 9%; in that of `O=C(CSc1nnc2c(=O)n(-c3ccccc3)ccn12)c1ccc(F)cc1`, 11%.
Take `CCc1nnc2c(=O)n(CC(=O)Nc3ccc(Br)cc3F)c3ccccc3n12`: the Inhibition is 8.6%.
Turning to `CC(=O)c1ccc(NC(=O)Cn2nc3ccc(-c4ccc(C)cc4)nn3c2=O)cc1`, the Inhibition is listed as 11.92%.
Consider `CCCCc1ccc(NC(=O)Cn2nc3ccc(-c4ccc(C)c(C)c4)nn3c2=O)cc1`, for which the Inhibition is 1.79%.
As to `COC(=O)c1ccc(NC(=O)Cn2nc3c(N4CCOCC4)nccn3c2=O)cc1`, the Inhibition was 12.49%.
Consider `Cc1cc(C)cc(Nc2nc(C)cc3nn(CC(=O)Nc4ccccc4)c(=O)n23)c1`, for which the Inhibition worked out at 9.53%.
On to `CC(C)NC(=O)CSc1nnc2c(=O)n(Cc3ccc(F)cc3)ccn12`, for which the Inhibition is on record as 4.17%.
On the same count and under the same terms, in the case of `CCc1ccccc1NC(=O)Cn1nc2cc(C)nc(Nc3ccc(F)cc3)n2c1=O` it was 9.33%.
As to `Cc1ccccc1NC(=O)Cn1nc2c3cc(-c4ccc(Cl)cc4)nn3ccn2c1=O`, the Inhibition stood at 14.64%.
As for `O=C(Cn1nc2ccc(-c3ccccc3)nn2c1=O)NC1CCCCC1`, the Inhibition worked out at 16.29%.
For `COc1cc(NC(=O)C(C)Sc2nnc3c(=O)n(-c4cccc(OC)c4)ccn23)cc(OC)c1` (stereo not drawn), the Inhibition stood at 2.2%.
Same read-out and setting: in the case of `CCOc1ccc(NC(=O)Cn2nc3c(Sc4ccc(C)cc4C)nccn3c2=O)cc1` it was 3.27%.
Regarding `Cc1cc2nn(CC(=O)NCc3ccco3)c(=O)n2c(Nc2ccc(C)c(F)c2)n1`, the Inhibition came to 7.94%.

For a further experiment, the system named is Candida albicans. The settings on record: Concentration 32 ug.mL-1; ASSAY_TEST Inhibition of Fungal Growth; detection method Absorption (OD530).
For the compound `C=Cc1ccc(CN(c2cccc(F)c2)S(=O)(=O)c2ccc3nnc(C)n3c2)cc1`, the Inhibition is reported as 1.51%.
On the same count and under the same terms, in the case of `O=C(CCc1nnc2c3cc(-c4ccccc4)nn3ccn12)N1CCN(C(=O)c2ccco2)CC1` it was 2.11%.
On to `CCOC(=O)c1ccccc1NC(=O)Cn1nc2c(Oc3cccc(OC)c3)nccn2c1=O`, for which the Inhibition came to 0.95%.
Still for that read-out and setting: next, `CCOc1ccc(-n2ccn3c(SC(CC)C(=O)Nc4cc(F)ccc4F)nnc3c2=O)cc1` (stereo not drawn): 0.62%; `Cc1ccc(NC(=O)Cn2nc3c(N4CC(C)CC(C)C4)nccn3c2=O)c(F)c1` (stereo not drawn): 3.58%.
For the compound `CCCn1c(=O)c2sccc2n2c(CCC(=O)NC(C)C34CC5CC(CC(C5)C3)C4)nnc12` (stereo not drawn), the Inhibition was 7.2%.
Turning to `CSc1cccc(NC(=O)Cn2nc3c(SC4CCCCC4)nccn3c2=O)c1`, the Inhibition is -2.6%.
The same measure, in the same setting: in the case of `O=c1c2nnc(SCc3ccccc3Cl)n2ccn1-c1ccc(F)c(F)c1` it was 3.72%; in that of `O=S(=O)(c1ccc2nncn2c1)N(Cc1ccc(Cl)cc1)c1ccc2c(c1)OCO2`, 2.29%; in that of `Cc1cc2nn(CC(=O)N3CCCc4ccccc43)c(=O)n2c(Nc2ccc(F)cc2)n1`, 1.07%.
The same measure, in the same setting: in the case of `Cc1ccc(C)c(NC(=O)Cn2nc3c(N4CCCC(C)C4)nccn3c2=O)c1` (stereo not drawn) it was 2.37%; in that of `O=C(Cn1nc2ccc(SCc3ccc(Cl)cc3)nn2c1=O)NCc1ccccc1`, 25.95%; in that of `CCCn1c(=O)c2sccc2n2c(=O)n(CC(=O)c3ccc(OC)c(OC)c3)nc12`, -1.4%.
The same measure, in the same setting: next, `CCOc1ccc(NC(=O)Cn2nc3c(N4CCCC4)nccn3c2=O)cc1`: 0.82%; `O=C(CSc1nnc2ccc(C(=O)Nc3cccc(F)c3)cn12)Nc1ccc(F)c(F)c1`: 5.97%.
Regarding `COc1cccc(-c2noc(Cn3nc4ccc(-c5ccccc5)nn4c3=O)n2)c1OC`, the Inhibition was 2.21%.
The same measure, in the same setting: next, `O=c1c2nnc(SCc3cccc(C(F)(F)F)c3)n2ccn1-c1ccc(Br)cc1`: 27.57%.
Turning to `COc1ccc(C(=O)CSc2nnc3c(=O)n(-c4ccccc4)ccn23)cc1OC`, the Inhibition is reported as 25.44%.
On the same count and under the same terms, next, `CC(C)c1nnc2c(=O)n(CC(=O)Nc3cc(Cl)ccc3Cl)c3ccccc3n12`: 3.43%; `Cc1ccc(-c2cc3c4nnc(CCC(=O)N5CCC(Cc6ccccc6)CC5)n4ccn3n2)cc1C`: 0.82%; `CSc1ccc(CNC(=O)Cn2nc3c(Oc4ccc(C)cc4)nccn3c2=O)cc1`: 4.95%.
On to `COc1ccc(NC(=O)Cn2nc3ccc(-c4ccccc4)nn3c2=O)cc1Cl`, for which the Inhibition is reported as 19.43%.
The same measure, in the same setting: in the case of `CCc1cccc(NC(=O)Cn2nc3ccc(SC(C)(C)C)nn3c2=O)c1` it was 3.39%; in that of `O=C(Cn1nc2c(N3CCOCC3)nccn2c1=O)NCc1ccccc1Cl`, 3.88%; in that of `Cc1cc(C)c(NC(=O)CSc2nnc3ccc(C(=O)Nc4cccc(F)c4)cn23)c(C)c1`, 1.89%.
With `COc1cc(NC(=O)Cn2nc3c4c5c(sc4ncn3c2=O)CCCC5)cc(OC)c1OC`, the Inhibition was determined as 0.11%.
On the same count and under the same terms, in the case of `O=C(CSc1nnc2c(=O)n(-c3ccccc3)ccn12)c1ccc(F)cc1` it was 4.07%.
On the same count and under the same terms, in the case of `CCc1nnc2c(=O)n(CC(=O)Nc3ccc(Br)cc3F)c3ccccc3n12` it was 6.85%; in that of `CC(=O)c1ccc(NC(=O)Cn2nc3ccc(-c4ccc(C)cc4)nn3c2=O)cc1`, 4.12%; in that of `CCCCc1ccc(NC(=O)Cn2nc3ccc(-c4ccc(C)c(C)c4)nn3c2=O)cc1`, 1.02%.
Still for that read-out and setting: in the case of `COC(=O)c1ccc(NC(=O)Cn2nc3c(N4CCOCC4)nccn3c2=O)cc1` it was 2.39%; in that of `Cc1cc(C)cc(Nc2nc(C)cc3nn(CC(=O)Nc4ccccc4)c(=O)n23)c1`, 4.6%; in that of `CC(C)NC(=O)CSc1nnc2c(=O)n(Cc3ccc(F)cc3)ccn12`, 2.95%.
For `CCc1ccccc1NC(=O)Cn1nc2cc(C)nc(Nc3ccc(F)cc3)n2c1=O`, the Inhibition is recorded as 29.91%.
The same measure, in the same setting: in the case of `Cc1ccccc1NC(=O)Cn1nc2c3cc(-c4ccc(Cl)cc4)nn3ccn2c1=O` it was 1.52%; in that of `O=C(Cn1nc2ccc(-c3ccccc3)nn2c1=O)NC1CCCCC1`, 0.48%; in that of `COc1cc(NC(=O)C(C)Sc2nnc3c(=O)n(-c4cccc(OC)c4)ccn23)cc(OC)c1` (stereo not drawn), -0.84%.
Regarding `CCOc1ccc(NC(=O)Cn2nc3c(Sc4ccc(C)cc4C)nccn3c2=O)cc1`, the Inhibition is 6.36%.
On the same count and under the same terms, in the case of `Cc1cc2nn(CC(=O)NCc3ccco3)c(=O)n2c(Nc2ccc(C)c(F)c2)n1` it was 7.51%.
